Tests used:
[1] = target: T1, Aspartate--tRNA(Asp/Asn) ligase (Mycobacterium tuberculosis (strain ATCC 25618 / H37Rv)) (UniProt P9WFW3); assay: Assay for Asp RNA synthetase-1 from Mycobacterium tuberculosis; type: functional; parameters: scale not given: direction of the effect not stated beside the values; details: 30 µM; further: in the data most compounds retested in dose-response had high values
T1 sequence (whole entry): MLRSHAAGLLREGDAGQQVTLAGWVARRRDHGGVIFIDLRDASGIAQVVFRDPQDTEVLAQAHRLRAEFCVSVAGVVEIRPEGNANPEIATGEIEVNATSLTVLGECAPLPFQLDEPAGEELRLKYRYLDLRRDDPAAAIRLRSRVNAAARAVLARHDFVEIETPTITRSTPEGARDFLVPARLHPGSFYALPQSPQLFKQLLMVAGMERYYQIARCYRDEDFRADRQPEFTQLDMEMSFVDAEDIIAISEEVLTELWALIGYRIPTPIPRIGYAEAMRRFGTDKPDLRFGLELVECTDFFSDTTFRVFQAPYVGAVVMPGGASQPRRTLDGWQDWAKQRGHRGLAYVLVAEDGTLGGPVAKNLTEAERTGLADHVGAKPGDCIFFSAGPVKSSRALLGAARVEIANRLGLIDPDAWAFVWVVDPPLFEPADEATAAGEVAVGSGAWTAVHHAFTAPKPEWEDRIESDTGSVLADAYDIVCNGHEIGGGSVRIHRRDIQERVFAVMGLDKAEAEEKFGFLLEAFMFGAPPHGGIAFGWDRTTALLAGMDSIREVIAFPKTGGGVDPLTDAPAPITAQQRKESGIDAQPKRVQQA

[2] = target: Shiga toxin 2 (Escherichia coli O157:H7) (UniProt P09385+P09386); assay: E. coli 0.157:H7 Shiga Toxin SOP - stx2 screening assay; type: functional; parameters: scale not given: direction of the effect not stated beside the values; details: 30 µM

## CCOC(=O)c1sc2ccsc2c1CNC(=O)CC
[1]
  Percent Effect: 1.08%
[2]
  Percent Effect: -9.72%

## Cc1cccc(-c2nc(CN3CCc4c(ncn4C)C3)no2)c1
[1]
  Percent Effect: 1.91%
[2]
  Percent Effect: 4.04%

## Cc1cc(CN2CCN(C(=O)c3sccc3C3CC3)CC2)on1
[1]
  Percent Effect: 0.922%
[2]
  Percent Effect: 27%

## CCN1CC(C(=O)NC(C)(C)CC(C)(C)C)CC1=O (centres undefined)
[1]
  Percent Effect: 2.27%
[2]
  Percent Effect: -6.14%

## CC(C)c1nc(C2CCCN2C(=O)c2ccc(N(C)C)nn2)no1 (centres undefined)
[1]
  Percent Effect: 5.45%
[2]
  Percent Effect: 18.3%

## CCc1ccc(S(=O)(=O)Nc2cc(C(=O)O)c(F)cc2F)s1
[1]
  Percent Effect: -4.19%
[2]
  Percent Effect: -16.1%

## Cc1cnn(C2CCCN(C(=O)c3cnc4ccccc4n3)C2)c1 (centres undefined)
[1]
  Percent Effect: 9.11%
[2]
  Percent Effect: 25.1%

## Cc1occc1C(=O)N1CCc2c(COCC3CC3)cncc2C1
[1]
  Percent Effect: -0.443%
[2]
  Percent Effect: -11.9%

## COc1ccc(NC(=O)CNc2ccc(Br)cc2F)cc1
[1]
  Percent Effect: 1.68%
[2]
  Percent Effect: -79.8%

## CC(C)(C)c1noc(CN2CCN(C(=O)c3cccs3)CC2)n1
[1]
  Percent Effect: 0.425%
[2]
  Percent Effect: 6.49%

## CCOCC(O)CN1CCN(C(=O)CC(C)(C)C)CC1 (centres undefined)
[1]
  Percent Effect: -3.73%
[2]
  Percent Effect: 14.9%

## COc1ccc(CN2C[C@H]3CC[C@](O)(c4ccc(C)cn4)[C@H]3C2)c(F)c1
[1]
  Percent Effect: 2.93%
[2]
  Percent Effect: 14.7%

## Cn1cc(C2COC3(CCN(C(=O)Cn4cccn4)CC3)C2)cn1 (centres undefined)
[1]
  Percent Effect: 8.57%
[2]
  Percent Effect: -7.73%

## Cc1ccc(-c2cc(CN3CCCC(Cn4cncn4)C3)on2)cc1 (centres undefined)
[1]
  Percent Effect: 2.71%
[2]
  Percent Effect: -31.3%

## COc1ccc(CCN2CCCC(Cn3nc(C)nc3C)C2)cc1 (centres undefined)
[1]
  Percent Effect: -3.48%
[2]
  Percent Effect: -52.1%

## CN(Cc1ccccc1F)C(=O)CS(=O)(=O)Cc1ccc(Cl)c(Cl)c1
[1]
  Percent Effect: 2.16%
[2]
  Percent Effect: 37%

## COC(=O)c1ccc2ccn(CC3CCNC3)c(=O)c2c1 (centres undefined)
[1]
  Percent Effect: 3.08%
[2]
  Percent Effect: -45.4%

Source: ChEMBL document CHEMBL3988442, “University of Dundee, Small-Polar-MMV Screening Library” (2021)
